Only some compounds are listed: those with a hit (about 1.4% of all), similar ones and a draw of the others.
EPAC2 agonist – EPAC2 (human) agonism; Q8WZA2; EPAC2 activation, biochemical qHTS; response scale: 100% = 6.5 mM cAMP response; Potency, µM (top dose mostly 154 µM), for inactives: top-dose activation, most hits filed as activators; hit rate 0.079% among 360,000; further: potency means the concentration at half of the fitted maximal effect; nearly all actives have a fitted effect of over 50% in size
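Guanine nucleotide exchange by EPAC2 is measured as reduced fluorescence of BODIPY-GDP once it is released from 250 nM Rap1B. Plates are read kinetically for 30 min at room temperature; results are scaled to 6.5 mM cAMP.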
EPAC1 ag – agonists of human EPAC1; Potency, µM (doses to about 154 µM), for inactives: at the highest dose activation, usual class: activators; hit rate 0.073% among 360,000; O95398; EPAC1 agonist qHTS, biochemical assay; response scale: 100% = response to 6.5 mM cAMP; further: potency means the concentration at half of the fitted maximal effect; nearly all actives have a fitted effect of over 60% in size
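Multi-concentration qHTS readout: loss of Rap1B-bound BODIPY-GDP fluorescence driven by 100 nM EPAC1 with excess GDP (50 uM), monitored kinetically at room temperature; agonist response expressed relative to 6.5 mM cAMP.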
EPAC2 antag – EPAC2 (human) antagonism; EPAC2 GEF exchange of Rap1B-BODIPY-GDP, fluorescence; Potency, µM (titrated, usually from 114 µM), without a hit: top-dose activity, negative = inhibition, actives largely listed as inhibitors; AID 720708; hit rate 0.18% among 360,000; further: potency means the concentration at half of the fitted maximal effect; on the % scale 0 is the no-effect control and ±100 the full control effect; nearly all actives have a fitted effect of over 45% in size
hERG WT inh – blocks the wildtype human KCNH2 potassium channel. Q12809. U2OS, BacMam KCNH2, thallium flux FluxOr; active compounds read low. activity change, % at 1.84 µM. hit rate 0.37% among 340,000;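 active means maximum activity change below -70%; inconclusive means maximum activity change between -70% and -50%; inactive means maximum activity change above -50%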; further: on the % scale 0 is the no-effect control and ±100 the full control effect
Target sequence (Q12809 whole entry, looked up): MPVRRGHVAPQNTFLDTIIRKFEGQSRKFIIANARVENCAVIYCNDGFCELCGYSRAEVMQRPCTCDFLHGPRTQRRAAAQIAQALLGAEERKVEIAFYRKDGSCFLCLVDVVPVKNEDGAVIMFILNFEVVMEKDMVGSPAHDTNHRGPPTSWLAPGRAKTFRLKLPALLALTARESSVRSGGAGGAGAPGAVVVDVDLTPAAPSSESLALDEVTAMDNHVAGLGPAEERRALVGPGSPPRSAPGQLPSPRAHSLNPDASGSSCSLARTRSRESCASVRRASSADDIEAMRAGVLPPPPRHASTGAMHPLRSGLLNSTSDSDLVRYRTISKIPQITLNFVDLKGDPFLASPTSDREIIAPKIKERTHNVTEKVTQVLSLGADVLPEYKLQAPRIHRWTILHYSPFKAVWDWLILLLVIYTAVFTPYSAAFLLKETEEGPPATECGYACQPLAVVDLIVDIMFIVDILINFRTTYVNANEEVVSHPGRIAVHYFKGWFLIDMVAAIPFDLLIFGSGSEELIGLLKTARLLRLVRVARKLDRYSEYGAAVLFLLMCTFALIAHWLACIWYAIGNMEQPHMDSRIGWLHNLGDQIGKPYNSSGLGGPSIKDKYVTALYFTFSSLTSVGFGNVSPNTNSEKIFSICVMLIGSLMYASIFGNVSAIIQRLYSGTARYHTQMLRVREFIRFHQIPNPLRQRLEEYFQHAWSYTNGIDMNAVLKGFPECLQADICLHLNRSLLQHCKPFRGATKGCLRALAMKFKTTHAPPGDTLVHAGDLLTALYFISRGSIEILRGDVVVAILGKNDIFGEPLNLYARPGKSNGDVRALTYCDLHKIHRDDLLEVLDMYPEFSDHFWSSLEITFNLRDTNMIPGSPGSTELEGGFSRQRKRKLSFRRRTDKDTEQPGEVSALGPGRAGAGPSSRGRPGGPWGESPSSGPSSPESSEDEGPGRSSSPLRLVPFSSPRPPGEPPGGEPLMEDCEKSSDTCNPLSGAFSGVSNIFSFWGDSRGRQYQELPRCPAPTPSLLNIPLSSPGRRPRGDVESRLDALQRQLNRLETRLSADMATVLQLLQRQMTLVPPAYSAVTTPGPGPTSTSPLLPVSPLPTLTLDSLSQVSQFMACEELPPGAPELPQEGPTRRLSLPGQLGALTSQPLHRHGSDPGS
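U2OS cells were transduced with wild-type KCNH2 virus (2.03 x 10^8 / mL) for 4 h at room temperature, then cultured overnight at 37 C. Thallium flux was read with FluxOr dye. Rate constants were normalized to DMSO controls.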
EPAC1 antagonist – EPAC1 (human) antagonism; EPAC1 GEF assay, Rap1b-BODIPY-GDP exchange fluorescence; Potency, µM (series often up to 115 µM), for the others: at the highest dose activity change, negative = inhibition, actives largely listed as inhibitors; hit rate 0.14% among 360,000; AID 720709;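 further: potency means the concentration at half of the fitted maximal effect; plate controls were vehicle for no effect and positive control for full effect; nearly all actives have a fitted effect of over 50% in size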
KCNH2 3.1 inh – inhibitors of human KCNH2 3.1 potassium channel isoform | AID 720553 | U2OS KCNH2 3.1, thallium flux FluxOr; active compounds read low | activity change, % (tested at about 1.8 µM) | hit rate 0.95% among 340,000;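 active means maximum activity change below -70%; inconclusive means maximum activity change from -70% to -50%; inactive means maximum activity change above -50%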;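 further: thallium influx rate constant from kinetic fluorescence after stimulation buffer; on the % scale 0 is the no-effect control and ±100 the full control effect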
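Thallium flux read-out: FluxOr dye with Red40 quencher in HBSS/HEPES, 45 min at RT. Rate constants from kinetic reads were normalized to positive and negative DMSO controls. Cells: U2OS virally expressing the 3.1 isoform.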
Numbers without * were called inactive; i = inactive; ? = inconclusive; nt = no result given. Unless noted, the call rests on the fitted dose curve; in most records, active means well fitted curve in the direction sought with a large enough effect; inconclusive means small, poorly fitted or top-dose-only effect, or another doubt; inactive means no such curve, though single readings can be large; an effect the other way counts as inactive or inconclusive.

SMILES	EPAC2 agonist	EPAC1 ag	EPAC2 antag	hERG WT inh	EPAC1 antagonist	KCNH2 3.1 inh
O=C(CCc1nc2ccccc2[nH]1)Nc1ccc2c(c1)OCO2	6%	6%	-8%	2	-7%	-198*
OCCC1CN(C2CCC2)CCN1Cc1ccc(F)c(F)c1 (stereo not given)	13%	8%	2%	3	5%	46
CC(=O)NC(c1ccccc1)c1nc(-c2ccc(Cl)cc2)cs1 (stereo not given)	8%	-14%	7%	nt	-4%	nt
COc1ccccc1NCCC(=O)OCC(=O)Nc1ccccc1F	-11%	9%	0%	-5	1%	6
CCN(CC)S(=O)(=O)c1ccc2c(c1)N(CC(=O)Nc1ccc(NC(C)=O)cc1)C(=O)CO2	0%	4%	4%	6	-5%	1
COCC(C)OC(=O)C(C#N)c1nc2ccccc2nc1N1CCN(Cc2ccccc2)CC1 (stereo not given)	12%	20%	-6%	12	1%	-26
COc1cnc(-c2ccccn2)nc1Oc1c(C)cccc1C	-5%	-11%	14µM*	5	-3%	2
COc1ccc(CCNC(=O)Cn2c(=O)n(CC3CCCO3)c(=O)c3cc(OC)c(OC)cc32)cc1OC (stereo not given)	4%	5%	-3%	29	-2%	-141*
Cc1ccc(C)c(S(=O)(=O)N2CCN(CC(=O)N3CCc4ccccc4C3)CC2)c1	16%	0%	2%	-2	-11%	-3
COc1ccc2[nH]c(CN3CCC(n4nccc4NC(=O)C4CC4)CC3)c(C)c2c1	6%	6%	-5%	?	0%	-76*
COc1ccccc1C1Nc2ccccc2NC2=C1C(=O)CC(C)(C)C2 (stereo not given)	8%	6%	-3%	-129*	-5%	-194*
Cc1[nH]n(-c2ccc([N+](=O)[O-])cc2)c(=O)c1C=NCCN1CCN(C(=O)c2ccc(Br)cc2)CC1	14%	8%	-3%	-108*	-9%	-84*
O=C(O)c1ccc(COc2ccccc2/C=C2\NC(=O)N(Cc3ccc(F)cc3)C2=O)cc1	21%	-7%	-22%	-5	?	1
COc1ccc(S(=O)(=O)N2CCN(CC(=O)Nc3ccccc3Cl)CC2)cc1	18%	13%	-9%	4	-1%	-88*
Cc1cccn2c(=O)c3cc(C#N)c(=NC(=O)c4ccco4)n(Cc4ccco4)c3nc12	-5%	-7%	13%	1	-9%	-1
O=S(=O)(Nc1cc(Sc2ncn[nH]2)c(O)c2ccccc12)c1ccccc1	26%	5%	?	-6	?	5
CCCCNC(=O)C1(C)CCN1C(=O)c1cc(-c2ccccc2)cs1 (stereo not given)	-3%	-5%	4%	nt	20%	nt
N=c1c(C(=O)NC2CCCC2)cc2c(=O)n3ccccc3nc2n1Cc1ccccc1	-8%	7%	-5%	-6	-27%	-77*
COCC(=O)Oc1c(Sc2ccccc2[N+](=O)[O-])c(C)nn1C(C)(C)C	-10%	-4%	56µM*	2	-4%	5
Ic1ccc(N2CCN(Cc3c[nH]c4ncccc34)CC2)cc1	10%	-12%	7%	-19	-13%	-79*
CC[C@]12c3[nH]c4ccccc4c3CCN1C(=O)C(CC(=O)NCCN1CCOCC1)C[C@@H]2C(=O)N1CCN(C(=O)C2CC2)CC1 (stereo not given in full)	4%	8%	9%	-114*	-7%	6
O=C(/C=C/c1ccc(N2CCC(c3ccccc3)=N2)cc1)c1ccccc1	-30%	-20%	10%	-74*	44%	nt
COc1ccccc1NC(=O)c1ccccc1NS(=O)(=O)c1cccs1	2%	-2%	?	-6	-26%	20
CCN(CC)c1cc(Cl)c2nonc2c1N	10%	-5%	-20%	-3	9%	1
O=c1c2c3c(sc2ncn1/N=C/c1cccnc1)CCCC3	2%	-10%	2%	9	4%	-77*
SMILES	EPAC2 agonist	EPAC1 ag	EPAC2 antag	hERG WT inh	EPAC1 antagonist	KCNH2 3.1 inh
C/C(=N\NC(=O)c1ccccc1-n1cccc1)C1CC1	9%	1%	-10%	-4	-7%	-76*
Nc1nc2c(nc(Br)n2[C@@H]2O[C@@H]3COP(=O)(O)O[C@H]3[C@H]2O)c(=O)[nH]1	16%	12%	17%	0	-13%	-4
O=C(Nc1ccccc1F)C(=Cc1sc(N2CCOCC2)nc1-c1ccccc1)C(=O)Nc1ccccc1F	-67%	-18%	-2%	-1	-12%	-77*
CC1CCCC(C)N1CCCNC(=O)c1ccc2nc(N3CCCCC3)sc2c1 (stereo not given)	6%	8%	9%	-158*	1%	-13
CCCCCCSc1ccc(-c2nc3ccc(C)cn3c2NCc2ccccc2)cc1	-4%	0%	-11%	10	5%	-16
Cc1c(NC(=O)c2cccc(-c3cc4ccccc4oc3=O)c2)cccc1-c1nc2ncccc2o1	1%	-7%	6%	-45	-5%	-96*
COc1cccc(/C=N/NC(=O)c2nnn(-c3nonc3N)c2CN(C)C2CCCCC2)c1	0%	7%	-10%	15	-2%	-17
CCOc1nc(Nc2ccc(F)cc2)nc(N2CCN(c3ccc(OC)cc3)CC2)n1	0%	-9%	4%	-3	0%	?
COc1ccccc1NCCC(=O)OCC(=O)Nc1ccccc1Cl	10%	13%	3%	-106*	1%	-210*
CC1CCCCN1C(=O)c1ccc(C(=O)Nc2ccc(F)cc2)cc1 (stereo not given)	4%	-14%	2%	5	4%	-7
CCCCN(C)C(=O)C1CCN(Cc2ccc(OCc3ccccc3)cc2)CC1	11%	15%	-4%	30	0%	-75*
COc1ccc(C(=O)NCc2nnc(SCC(=O)N3CCCCC3)o2)cc1	11%	4%	1%	-3	-11%	-92*
Brc1ccc(CN2CCSCC2)cc1	6%	9%	5%	-15	3%	-174*
O=C(O)CSc1cc(NS(=O)(=O)c2ccc(Br)cc2)c2ccccc2c1O	15%	26%	?	10	56µM*	6
CS(=O)(=O)Oc1ccc(/C=N/NC(=O)c2ccncc2)cc1	-2%	13%	5%	1	15%	-3
CCOc1cc(/C=N/Nc2ccc(S(=O)(=O)Nc3ccccc3C(=O)O)cc2[N+](=O)[O-])cc(Cl)c1O	4%	-3%	4%	-6	50µM*	10
